# Measurements: PubChem BioAssay AID687001 (Broad Institute, 2013)
# Potency and affinity values are given separately. Calls of active or inactive are those of the source.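 How the source made its calls: active means signal-lowering compounds whose fitted half-maximal concentration is at or below twice the top tested dose in every run; inconclusive means runs disagree, flat 30 to 70% inhibition, or poor curve fit; inactive means the rest.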
# Target: Protein S100-A4 (Homo sapiens) (UniProt P26447)
# Assay: human S100A4 peptide interaction inhibition curves – biochemical, fluorescence polarization, cherry-picked hits, dose response (AID 687001)
# Settings: FP, S100A4/TAMRA-myosin IIA peptide binding; series mostly up to 11 µM
# Sequence of Protein S100-A4 (Homo sapiens) (P26447 whole entry, looked up): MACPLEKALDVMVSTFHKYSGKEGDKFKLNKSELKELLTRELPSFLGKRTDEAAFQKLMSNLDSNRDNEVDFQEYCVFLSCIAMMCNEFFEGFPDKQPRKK
row,SMILES,outcome
1,Cc1ccc(N(C)S(=O)(=O)c2ccc3[nH]cc(C(=O)NCCCN4CCOCC4)c(=O)c3c2)cc1C,inactive
2,CCN(CC)c1ccc(S(=O)(=O)N2CCOCC2)cc1NC(=O)COC(=O)/C=C/c1ccccc1,inactive
3,CNc1nc(-c2ccc(S(=O)(=O)N3CCCCC3)cc2)cs1,inactive
4,COCC(=O)N1CC2(CCN(Cc3ccccc3Cl)CC2)c2c([nH]c3cc(OC)ccc23)[C@H]1CO,inactive
5,C[C@H]1CN([C@@H](C)CO)C(=O)c2cc(Br)cnc2O[C@H]1CN(C)C(=O)c1ccccc1F,inactive
6,C(=Cc1nc2ccccc2o1)c1ccc2c(c1)OCO2,inactive
7,Cc1cccc(-n2nc3c(c2NC(=O)c2cc4ccccc4o2)CS(=O)(=O)C3)c1,inactive
8,COc1ccccc1-c1noc2c1C(=O)N(Cc1cn(-c3ccc(Cl)cc3)nn1)CC2,inactive
9,C[C@@H]1CN([C@@H](C)CO)C(=O)c2cccc(NC(=O)C3CCOCC3)c2O[C@@H]1CN(C)Cc1ccc(C(=O)Nc2ccccc2N)cc1,inactive
10,Cc1ccccc1OCC(=O)Nc1ccc(S(=O)(=O)N2CCCC2)cc1,inactive
11,CCCNC(=O)C(Cc1ccc(C(F)(F)F)cc1)NC(=O)c1ccc2ccccc2n1 (stereo not drawn),inactive
12,O=C(CSc1nnc(NC(=O)C2CC2)s1)NCc1ccccc1Cl,inactive
13,CC(C)=CC(=O)O[C@@H]1Cc2cc3ccc(=O)oc3cc2OC1(C)C,inactive
14,COCC#Cc1cnc2c(c1)C(=O)N([C@H](C)CO)C[C@H](C)[C@H](CN(C)C(=O)C1CCC1)O2,inactive
15,CC(C)CC#Cc1ccc([C@H]2[C@H]3CN(C(=O)Cc4cccnc4)CC(=O)N3[C@H]2CO)cc1,inactive
16,Cc1cnc(CN(C)C(=O)C2CCC(=O)N(CCc3ccccc3)C2)[nH]1 (stereo not drawn),inactive
17,C[C@H]1CN([C@@H](C)CO)C(=O)c2cc(NC(=O)CCCCCC(=O)Nc3ccccc3N)ccc2O[C@H]1CN(C)S(=O)(=O)c1cccs1,inactive
18,Cc1ccc(S(=O)(=O)N(C)C[C@@H]2OCCCC[C@@H](C)Oc3ccc(NS(C)(=O)=O)cc3C(=O)N([C@@H](C)CO)C[C@@H]2C)cc1,inactive
19,COc1ccc(CN2CC3(CN(C(=O)c4ccccc4)C3)c3c([nH]c4cc(OC)ccc34)[C@H]2CO)cc1,inactive

row,SMILES,outcome
1,Cc1ccc(S(=O)(=O)Nc2ccc3c(c2)C(=O)N([C@H](C)CO)C[C@@H](C)[C@@H](CN(C)C(=O)NC(C)C)OCCCC[C@@H](C)O3)cc1,inactive
2,CO[C@H]1CC[C@H]2CCN(C)C(=O)[C@@H](C)[C@H](OC)CN(C)C(=O)c3cc(C#N)ccc3OC[C@H]1O2,inactive
3,CN1CCCCN2[C@@H](CO)[C@@H](c3ccc(C#CC4(O)CCCC4)cc3)[C@@H]2C1,inactive
4,C[C@H](CO)N1C[C@H](C)[C@H](CN(C)Cc2ccncc2)Oc2c(NC(=O)C3CC3)cccc2C1=O,inactive
5,Cc1nc(Nc2cccc(O)c2)c2oc3ccccc3c2n1,inactive
6,CCOC(=O)[C@@H]1[C@H]2COc3cc(OC)ccc3[C@@H]2N2C(=O)N(c3cccc(C)c3)C(=O)[C@]12C,inactive
7,C[C@H](CO)N1C[C@H](C)[C@@H](CN(C)Cc2cccc(F)c2)Oc2ncc(C#C[C@@H](C)O)cc2C1=O,inactive
8,COC(=O)c1ccc2c(=O)n(CCN3CCOCC3)c(SCC(=O)Nc3ccccc3Cl)nc2c1,inactive
9,CCOc1ccccc1CNC(=O)c1cc2occc2n1C,inactive
10,Cc1cc(Br)ccc1NC(=O)CN(C)C(=O)c1ccc(-n2cncn2)c([N+](=O)[O-])c1,inactive
11,COc1ccccc1CN1CCNC(=O)C1CC(=O)NCCCN1CCOCC1 (stereo not drawn),inactive
12,C=C(C)n1c(=O)n(Cc2ccccc2C)c2ccccc21,inactive
13,CO[C@H]1CN(C)C(=O)c2ccc(NC(=O)c3ccccc3F)cc2OC[C@H](C)NC[C@@H]1C,inactive
14,C[C@@H](NC(=O)C[C@@H]1CC[C@H](NC(=O)C2CCC2)[C@H](CO)O1)c1ccccc1,inactive
15,COc1ccc2oc(C)c(C(=O)c3ccc(C)cc3)c2c1,inactive
16,Cn1cnc(CCNC(=O)C[C@@H]2CC[C@H]3[C@@H](COC[C@@H](O)CN3C(=O)C3CC3)O2)c1,inactive
17,Cc1c(C(=O)OCC(=O)N(C)CC(=O)Nc2ccc(F)cc2)oc2ccccc12,inactive
18,Cc1c(C(=O)NCc2cccc([N+](=O)[O-])c2)sc(=O)n1Cc1cccc(F)c1,inactive
19,Cc1nonc1NC(=O)CSc1nnc(N)s1,inactive
